In PubChem BioAssay (NCATS):
Records with an inconclusive call do not appear. The source made the active and inactive calls. Calls follow the shape of the dose curve; as a rule, active = well fitted inhibition curve with a large enough effect; inconclusive = small, poorly fitted or top-dose-only effect; inactive = flat fitted curve, though single readings scatter.

Legend:
Test in all cases: qHTS profiling for inhibitors of Plasmodium falciparum proliferation (AID 504749); also: nearly all actives have a fitted effect of over 60% in size
Settings in all cases: P. falciparum in erythrocytes, SYBR Green DNA, 72 h; series mostly up to 28.7 µM
CP286 = test system: CP286
Summary of the method: (§1)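 SYBR Green fluorescence (ex 485 nm, em 535 nm) reports parasite DNA after 72 h compound exposure of infected red cells at 0.3% parasitemia, 2.5% hematocrit; signal normalized to 0.29 uM artemisinin and vehicle wells.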

CP291 = test system: CP291
Summary of the method: as §1

CP297 = test system: CP297
Summary of the method: as §1

CP305 = test system: CP305
Summary of the method: as §1

CP315 = test system: CP315
Summary of the method: as §1

CP325 = test system: CP325
Summary of the method: as §1

CP329 = test system: CP329
Summary of the method: as §1

CP335 = test system: CP335
Summary of the method: as §1

DFO2036 = test system: DFO2036
Summary of the method: as §1

DIV14 = test system: DIV14
Summary of the method: as §1

DIV17 = test system: DIV17
Summary of the method: as §1

DIV30 = test system: DIV30
Summary of the method: as §1

Dd2 = test system: Dd2
Summary of the method: as §1

ECU = test system: ECU
Summary of the method: as §1

FAB9 = test system: FAB9
Summary of the method: as §1

GB4 = test system: GB4
Summary of the method: as §1

HB3 = test system: HB3
Summary of the method: as §1

ICS = test system: ICS
Summary of the method: as §1

JCK = test system: JCK
Summary of the method: as §1

N140 = test system: N140
Summary of the method: as §1

Measured: Potency
Potency is read from the fitted curve at half-maximal effect.

Nc1nc(N)c(-c2ccccc2)s1
inactive: all assays above

NS(=O)(=O)c1cc(C(=O)O)cc(N2CCCC2)c1Oc1ccccc1
inactive: all assays above

Nc1ccc(S(=O)(=O)Nc2cnc3ccccc3n2)cc1
inactive: all assays above

CCCCC(CC)COC(=O)/C=C/c1ccc(OC)cc1 (stereo unspecified)
inactive: all assays above

CC(=O)OC[C@H]1O[C@@H](n2ncc(=O)[nH]c2=O)[C@H](OC(C)=O)[C@@H]1OC(C)=O
inactive: all assays above

O=c1[nH]c(=O)n([C@H]2C[C@H](O)[C@@H](CO)O2)cc1F
inactive: all assays above

N=C(N)N1CCc2ccccc2C1
inactive: all assays above

C=C[C@@]1(C)CC(=O)[C@]2(O)[C@@]3(C)[C@@H](O)CCC(C)(C)[C@@H]3[C@H](O)[C@H](OC(C)=O)[C@@]2(C)O1
inactive: all assays above

NS(=O)(=O)Cc1noc2ccccc12
inactive: all assays above

CCc1oc2ccccc2c1C(=O)c1cc(Br)c(O)c(Br)c1
inactive: all assays above

CCOC(=O)c1c(N)sc2c1CCN(Cc1ccccc1)C2
active: CP286 5.62 µM | CP291 8.49 µM | CP297 7.57 µM | CP305 6.01 µM | CP315 6.75 µM | CP325 4.78 µM | CP329 4.78 µM | CP335 4.26 µM | DFO2036 7.08 µM | DIV14 2.69 µM | DIV17 7.57 µM | DIV30 13.5 µM | Dd2 7.94 µM | ECU 7.08 µM | FAB9 4.47 µM | GB4 4.26 µM | HB3 3.55 µM | ICS 5.01 µM | JCK 11.2 µM | N140 12.6 µM

Oc1ccccc1C=NCc1ccccc1
inactive: all assays above

CCc1oc2ccccc2c1C(=O)c1cc(I)c(O)c(I)c1
inactive: all assays above

N#CCC(=O)NN
inactive: all assays above

Cc1cc(C)cc(OCC2CNC(=O)O2)c1 (stereo unspecified)
inactive: all assays above

FC(F)(F)C(F)(F)C(F)(F)C(F)(F)C(F)(F)C(F)(F)C(F)(F)C(F)(F)Br
inactive: all assays above

CC1=C(C(=O)O)N2C(=O)[C@@H](NC(=O)[C@H](N)c3ccccc3)[C@H]2SC1
inactive: all assays above

CCOC(=O)c1ccc(N)cc1
inactive: all assays above

Cc1c[nH]c2ccccc12
inactive: all assays above

CC(=O)NO
inactive: all assays above

O=C(Nc1ncc([N+](=O)[O-])s1)c1cccs1
inactive: all assays above

CCOC(=O)[C@H](CCc1ccccc1)N[C@@H](C)C(=O)N1[C@H](C(=O)O)C[C@H]2CCCC[C@@H]21
inactive: all assays above

CC(C)CCCC(C)N (stereo unspecified)
inactive: all assays above

CC(=O)Nc1ncc([N+](=O)[O-])s1
not listed: DIV17
inactive: all other assays above

C/C=C/c1ccc(O)c(OC)c1
not listed: DIV14 | DIV30 | ICS
inactive: all other assays above
